Bioassay records from PubChem.
hNpr1 antagonist = human Npr1 receptor antagonism | P16066 | HEK293 hNpr1 GloSensor cGMP, ANP-stimulated luminescence | Potency, µM (highest dose often 46.3 µM), without a hit: at the highest dose activity change, negative = inhibition, actives largely listed as inhibitors | actives 1.6% (n = 76,000) | AID 1347048; calls by dose curve; further: nearly all actives have a fitted effect of over 60% in size
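HEK293 cells stably expressing human Npr1 and cGMP GloSensor pGS-40F, loaded 2 h with 2% GloSensor reagent, given compound 30 min at room temperature. Luminescence read before and 20 min after 0.1 nM hNppA.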
HEK293 tox = cytotoxic compounds in HEK 293 cells; HEK 293 viability, ATP luminescence (CellTiter-Glo), 48-72 h; Potency, µM (doses to about 115 µM), for the others: at the highest dose activity change, negative = cytotoxicity, most hits filed as inhibitors; actives 6.6% (n = 94,000); AID 1345083; further: nearly all actives have a fitted effect of over 60% in size
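HEK 293 cells at 250 cells/well were exposed to compounds by pintool transfer for 48 or 72 hr at 37 degree Celsius, 5% CO2. Viability was read as ATP-coupled luminescence with CellTiter-Glo after 10 min at room temperature.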
Luciferase inh = Photinus pyralis luciferase inhibition; AID 1347043; purified P. pyralis luciferase, luminescence, biochemical; Potency, µM (highest dose often 115 µM), usual class: inhibitors; actives 2.5% (n = 76,000); further: nearly all actives have a fitted effect of over 65% in size
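Inhibitors were tested against purified firefly luciferase in a biochemical, low-substrate format (both substrates at 10uM) and luminescence measured with a CCD imager.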
GPT2 inh = blocks human glutamate pyruvate transaminase 2; AID 1671188; Recombinant GPT2, coupled pyruvate oxidase/HRP Amplex Red fluorescence; actives 0.25% (n = 100,000); Q8TD30; Potency, µM (series often up to 57.7 µM), without a hit: top-dose activity change, negative = inhibition, most hits filed as inhibitors; further: nearly all actives have a fitted effect of over 60% in size
Target sequence (Q8TD30 whole entry, looked up): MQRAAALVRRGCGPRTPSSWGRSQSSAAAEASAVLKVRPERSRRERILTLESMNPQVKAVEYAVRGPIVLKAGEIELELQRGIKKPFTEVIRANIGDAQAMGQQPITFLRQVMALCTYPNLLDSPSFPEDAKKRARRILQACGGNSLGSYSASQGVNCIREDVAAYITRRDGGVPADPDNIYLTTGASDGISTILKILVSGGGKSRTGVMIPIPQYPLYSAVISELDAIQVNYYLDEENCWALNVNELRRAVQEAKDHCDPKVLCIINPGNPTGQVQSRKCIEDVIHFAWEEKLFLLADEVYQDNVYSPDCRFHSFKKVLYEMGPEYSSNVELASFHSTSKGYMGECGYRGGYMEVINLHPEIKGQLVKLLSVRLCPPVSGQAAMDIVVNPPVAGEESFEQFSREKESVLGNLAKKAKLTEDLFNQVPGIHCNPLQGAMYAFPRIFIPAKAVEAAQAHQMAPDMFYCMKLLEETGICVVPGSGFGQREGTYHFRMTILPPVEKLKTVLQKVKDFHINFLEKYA
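Fluorescence read-out: pyruvate from GPT2 turnover coupled to pyruvate oxidase, HRP and Amplex Red (0.2mM ThPP, 0.2U/mL PO and HRP, 50uM Amplex final). Substrates 250uM a-KG, 2mM L-alanine; enzyme 10ng/uL; 30 min RT.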
3T3 cytotox = NIH 3T3 cell cytotoxicity | actives 4.3% (n = 94,000) | Potency, µM (doses to about 96.7 µM), for inactives: at the highest dose activity change, negative = cytotoxicity, most hits filed as inhibitors | AID 1345082 | NIH 3T3 viability, CellTiter-Glo ATP luminescence, 48-72 h; further: nearly all actives have a fitted effect of over 55% in size
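Viability of NIH 3T3 cells after 48 or 72 hr compound treatment at 37 °C was assessed by CellTiter-Glo, with luminescence imaged following a 10 min room-temperature step.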
* = called active by the depositor; [ ] = dose if it differs, or a comment. Only some compounds are listed: those with a hit (about 10% of all), similar ones and a draw of the others. Unless noted, the call rests on the fitted dose curve; in most records, active means well fitted curve in the direction sought with a large enough effect; inconclusive means small, poorly fitted or top-dose-only effect, or another doubt; inactive means no such curve, though single readings can be large; an effect the other way counts as inactive or inconclusive. On the % scale 0 is the no-effect control and ±100 the full control effect; potency means the concentration at half of the fitted maximal effect.

`CN(C)c1nc(NCCN2CCOC2=O)ncc1F` gave hNpr1 antagonist -4%, HEK293 tox -14%, Luciferase inh inactive, GPT2 inh -2% and 3T3 cytotox -4%.
`CCc1noc(-c2nc(-c3ccccc3OC)no2)n1` gave hNpr1 antagonist -2%, HEK293 tox inconclusive, Luciferase inh inactive, GPT2 inh -13% and 3T3 cytotox -6%.
For Cc1ccccc1C(=O)N1CCC(N2C(=O)c3c(c(C)nn3-c3ccccc3)C2C)CC1 (centres undefined) the results were HEK293 tox 45µM* and 3T3 cytotox inconclusive.
For CCNC(=O)N1CCC[C@@H](O)[C@H](NC(=O)c2ccc(OCc3c(C)noc3C)cc2)C1 the results were hNpr1 antagonist -8%[70.6 µM], HEK293 tox -1%[172 µM], Luciferase inh inactive, GPT2 inh inconclusive and 3T3 cytotox -31%[174 µM].
For CC1(CNc2ccccc2)COc2ccc(C(=O)NCCc3ccccc3)cc2N1 (centres undefined) the results were hNpr1 antagonist 0%[70.6 µM], HEK293 tox inconclusive, Luciferase inh inconclusive, GPT2 inh 5%[88.5 µM] and 3T3 cytotox 28µM*.
Cc1cnc(C2CCN(C(=O)C3CCCC3)C2)n1Cc1ccccc1 (centres undefined) was read as hNpr1 antagonist -20%, HEK293 tox -21%, Luciferase inh inactive, GPT2 inh -11% and 3T3 cytotox -11%.
Screening O=C(NCc1cccc(Cl)c1)c1cn2cc(-c3ccc(C(F)(F)F)cc3)sc2n1 returned HEK293 tox 45µM*, GPT2 inh -7% and 3T3 cytotox 22µM*.
`Cc1ccc(-c2cc3c(=O)n(CCNC(=O)c4cc(F)ccc4F)ccn3n2)cc1C` gave hNpr1 antagonist -15%, HEK293 tox 40µM*, Luciferase inh inconclusive, GPT2 inh inactive and 3T3 cytotox inconclusive.
Screening CN1CCCC2(Cc3ccccc3CN(C(=O)CCCC(=O)O)C2)C1 (centres undefined) returned HEK293 tox inactive, GPT2 inh inactive and 3T3 cytotox inactive.
Screening COc1cccc(C(=O)N2CCN(c3ccc4ncc(-c5cccc(C(F)(F)F)c5)n4n3)CC2)c1 returned HEK293 tox inconclusive and 3T3 cytotox 11µM*.
Cc1cc2ncc(C(=O)N3CCN(C)CC3)cn2n1 was read as HEK293 tox inactive, GPT2 inh -17%[88.5 µM] and 3T3 cytotox inactive.
For O=C1CN(C(=O)c2csc3nc(-c4ccc(C(F)(F)F)cc4)cn23)CCCN1 the results were hNpr1 antagonist inconclusive, HEK293 tox 45µM*, Luciferase inh 7.9µM*, GPT2 inh -4% and 3T3 cytotox inconclusive.
For Cc1cnc(C(=O)N[C@@H]2CCC[C@@H]2C(=O)N2CCC(N3CCCCC3)CC2)cn1 the results were hNpr1 antagonist -4%, HEK293 tox inactive, Luciferase inh inactive, GPT2 inh inactive and 3T3 cytotox 4%.
Screening COc1ccc(-c2cnc3[nH]cc(CC(=O)NCc4cccnc4)c3c2)cn1 returned hNpr1 antagonist 4%[70.6 µM], HEK293 tox inconclusive, Luciferase inh inconclusive, GPT2 inh 3%[88.5 µM] and 3T3 cytotox 79µM*.
Cc1noc(C)c1-c1cc2cc(C(C)C)oc2c(Nc2ccn(C)n2)n1 was read as hNpr1 antagonist 1%[70.6 µM], HEK293 tox 63µM*, Luciferase inh inactive, GPT2 inh -9%[88.5 µM] and 3T3 cytotox inconclusive.
`CCc1nc2c(NC(=O)NC3CCCCC3)cccn2n1` gave hNpr1 antagonist -1%, HEK293 tox -20%, Luciferase inh inconclusive, GPT2 inh -5% and 3T3 cytotox -22%.
`CN(C)c1ccc(C(=O)N2CCN(C(=O)C3CCCCC3)[C@H](C(=O)N[C@@H](CC3CCCCC3)C(N)=O)C2)cc1` gave hNpr1 antagonist 7%, HEK293 tox -3%, Luciferase inh inactive, GPT2 inh inactive and 3T3 cytotox -22%.
Screening N[C@H]1CO[C@H]2[C@@H]1OC[C@@H]2n1cc(-c2ccccn2)nn1 returned hNpr1 antagonist -4%[70.6 µM], HEK293 tox 126µM*, Luciferase inh inactive, GPT2 inh inconclusive and 3T3 cytotox inconclusive.
CCOc1ccccc1CN1CCC2(CCN(C(C)=O)CC2)Oc2ccccc21 was read as hNpr1 antagonist 11%, HEK293 tox inconclusive, Luciferase inh inactive, GPT2 inh inactive and 3T3 cytotox -29%.
`CC(C)(C(=O)N1C[C@H](C2CC2)[C@@H](N)C1)c1ccccc1` gave hNpr1 antagonist 5%, HEK293 tox -2%, Luciferase inh inactive, GPT2 inh inactive[11.5 µM] and 3T3 cytotox inactive.
For FC(F)(F)c1ccc(CN2CCC3(CC2)CC(c2cccc(C(F)(F)F)c2)=NO3)cc1 the results were hNpr1 antagonist -9%, HEK293 tox -2%, Luciferase inh inactive, GPT2 inh inactive and 3T3 cytotox -6%.
COc1ccc(CNC(=O)c2nnn3cc(C)[nH]c(=O)c23)cc1 was read as hNpr1 antagonist 2%, HEK293 tox 3%, Luciferase inh inactive, GPT2 inh 0% and 3T3 cytotox -6%.
`CNC(=O)C1CCCCN1Cc1ccc(-c2ccsc2)cc1` (centres undefined) gave HEK293 tox inconclusive, GPT2 inh -1%[88.5 µM] and 3T3 cytotox inconclusive.
O=C(C1CCN(S(=O)(=O)N2CCOCC2)CC1)N1CCC(CCOc2ccc(F)cc2)C1 (centres undefined) was read as HEK293 tox 45µM*, GPT2 inh -10% and 3T3 cytotox inconclusive.
`CN(C(=O)c1cnc2n1CCN(CCc1ccccc1)CC2)c1ccccc1` gave hNpr1 antagonist -2%[70.6 µM], HEK293 tox inconclusive, Luciferase inh inactive, GPT2 inh -7%[88.5 µM] and 3T3 cytotox inconclusive.
`CC1(NC(=O)C2CC2)CN(Cc2nc(-c3cccc(N4CCOCC4)c3)cs2)C1` gave hNpr1 antagonist -2%[70.6 µM], HEK293 tox inconclusive, Luciferase inh 40µM*, GPT2 inh inactive and 3T3 cytotox -20%[138 µM].
`CC1=NS(=O)(=O)N(Cc2ccccc2)C=C1C(=O)OCc1nc(Cc2ccccc2C)no1` gave hNpr1 antagonist 4%, HEK293 tox inconclusive, Luciferase inh inactive, GPT2 inh inactive and 3T3 cytotox -24%.
